The assay addresses Phospholipase D1 (Homo sapiens) (UniProt Q13393). Put plainly: cellular phospholipase D1 activity inhibition – Calu-1 cells, single concentration (AID 602144).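 Further: tested at 200 nM.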 The note with it: cellular PLD1 activity, active compounds read low.

The structures appear in SMILES notation. Unmarked numbers belong to inactive results. The source made the active and inactive calls. No stated cut-off is given here; in the data, active means remaining activity below about 50%; inactive means the rest.

Usually remaining activity stands for the signal under treatment as a percentage of the control signal.

Sequence of Phospholipase D1 (Homo sapiens) (Q13393 whole entry, looked up): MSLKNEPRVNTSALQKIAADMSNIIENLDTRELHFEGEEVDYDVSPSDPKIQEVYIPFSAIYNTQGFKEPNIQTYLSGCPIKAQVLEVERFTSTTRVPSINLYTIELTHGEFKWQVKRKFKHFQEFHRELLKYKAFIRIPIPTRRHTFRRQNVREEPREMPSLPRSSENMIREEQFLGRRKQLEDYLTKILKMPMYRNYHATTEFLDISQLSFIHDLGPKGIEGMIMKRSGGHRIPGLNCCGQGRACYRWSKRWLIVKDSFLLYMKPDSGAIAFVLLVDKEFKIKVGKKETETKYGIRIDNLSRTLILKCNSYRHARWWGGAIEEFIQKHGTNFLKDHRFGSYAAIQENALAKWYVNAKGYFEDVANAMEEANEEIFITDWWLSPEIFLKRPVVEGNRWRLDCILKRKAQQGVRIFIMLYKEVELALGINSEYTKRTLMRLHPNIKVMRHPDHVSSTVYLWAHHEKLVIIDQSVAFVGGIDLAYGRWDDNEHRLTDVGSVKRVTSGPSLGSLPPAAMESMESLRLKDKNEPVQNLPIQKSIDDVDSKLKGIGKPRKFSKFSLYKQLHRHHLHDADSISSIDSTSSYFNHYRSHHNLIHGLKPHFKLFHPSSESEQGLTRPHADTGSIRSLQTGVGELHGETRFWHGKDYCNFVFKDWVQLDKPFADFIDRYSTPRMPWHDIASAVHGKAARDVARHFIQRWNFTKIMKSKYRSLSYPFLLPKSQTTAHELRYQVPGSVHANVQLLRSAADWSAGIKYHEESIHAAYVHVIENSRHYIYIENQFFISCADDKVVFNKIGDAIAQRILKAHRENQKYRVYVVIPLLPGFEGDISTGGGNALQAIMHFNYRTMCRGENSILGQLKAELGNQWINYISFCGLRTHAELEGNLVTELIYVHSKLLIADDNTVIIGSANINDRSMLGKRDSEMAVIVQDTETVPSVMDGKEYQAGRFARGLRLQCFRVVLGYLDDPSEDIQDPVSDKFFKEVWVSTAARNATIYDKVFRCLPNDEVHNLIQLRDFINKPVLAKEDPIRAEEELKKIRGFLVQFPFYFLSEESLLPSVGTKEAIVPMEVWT
Sequence of Phospholipase D1 (Homo sapiens) (Q13393 whole entry, looked up): as above

For `O=C(c1ccc(F)c(F)c1)N1CCC[C@@H]1CN1CCC2(CC1)C(=O)NCN2c1ccccc1`, the remaining activity is 93.7%.

For `O=C(NCCN1CCC2(CC1)C(=O)NCN2c1cccc(F)c1)c1ccc(-c2ccccc2)cc1`, the remaining activity is 93%.

Consider `COc1cccc(C(=O)NCCN2CCC3(CC2)C(=O)NCN3c2ccccc2)n1`, for which the remaining activity was 137%.

In the case of `O=C(NCCN1CCC2(CC1)C(=O)NCN2c1cccc(Br)c1)c1ccc2ccccc2c1`, the remaining activity is 76.6%.

On to `C[C@@H](CN1CCC2(CC1)C(=O)NCN2c1ccc(F)c(F)c1)NC(=O)c1cc2cc(F)ccc2[nH]1`, for which the remaining activity is 0% (active).

Regarding `CCCCCC(=O)N(CCN1CCC2(CC1)C(=O)NCN2c1cccc(F)c1)C(=O)CCCCC`, the remaining activity is 90.1%.

As to `O=C(NCCN1CCC2(CC1)C(=O)NCN2c1ccc(F)cc1)c1ccc(F)cc1`, the remaining activity is 78.2%.

Take `Cc1cccc(C(=O)NCCN2CCC3(CC2)C(=O)NCN3c2ccccc2)n1`: the remaining activity was 123%.

In the case of `O=C(NCCN1CCC2(CC1)C(=O)NCN2c1ccccc1)c1cnc2ccccc2c1`, the remaining activity is 130%.

With `O=C(NCCN1CCC2(CC1)C(=O)NCN2c1ccc(F)c(F)c1)c1cc2cc(F)ccc2[nH]1`, the remaining activity was 69.1%.

In the case of `CC(C)[C@@H](CN1CCC2(CC1)C(=O)NCN2c1ccccc1)NC(=O)c1ccc2ccccc2c1`, the remaining activity was 20.7% (active).

Take `O=C(NCCN1CCC2(CC1)C(=O)NCN2c1cccc(F)c1)C12CC3CC(CC(C3)C1)C2`: the remaining activity was 98.7%.

With `O=C(CCN1CCC2(CC1)C(=O)NCN2c1ccccc1)Nc1ccc(F)cc1`, the remaining activity was 125%.

Values taken from PubChem BioAssay AID602144 (Vanderbilt Specialized Chemistry Center, 2011).
